# Test results reported in PubChem BioAssay (NCI).
# The panel holds about 83,000 compounds, 20% with a hit somewhere; the sample as a whole holds those more often.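 Single-concentration screen, 48 h exposure, 96-well plates. Endpoint: percent growth. Below 10 = active.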 Unmarked numbers belong to inactive results. Active and inactive are the calls of the source.
# Tested on: HCT-15 colon
# Experiment: NCI-60 one-dose screen, 48 h (100 = growth as untreated, 0 = no growth, -100 = all killed)
# Conditions: 10 µM unless noted
# Experimental: Growth inhibition of the HCT-15 human tumor cell line is measured as a screen for anti-cancer activity. Cells are grown in 96 well plates and exposed to the test compound for 48 hours. Compounds are tested at a single concentration, which is 10^-5 M for most compounds. The reported endpoint is percent growth (GI% or GIPRCNT), where numbers from 0 - 100% represent growth inhibition, and numbers from -100% - 0 represent cell death. For example, a value of 40 represents 60% growth inhibition. A value of 0 means no net growth occurred over the course of the experiment. A value of -40 indicates 40% of cells at the beginning of the experiment died by the end of the experiment. A value of -100 means all cells are dead at the end of the experiment.
# NCI-60 Human Tumor Cell Lines Screen was performed using the standard one-dose NCI protocol, which is described in more detail at https://dtp.cancer.gov/discovery_development/nci-60/default.htm.
# Compounds with GIPRCNT values below 10 were considered active. Activity score was based on GIPRCNT using the following formula: […]
# Score is 0 for GIPRCNT values of 100 or above, 50 for GIPRCNT values of 0, and 100 for GIPRCNT values of -100.
row,SMILES,growth
1,COc1ccc2c(c1)C(C)Cc1c(ncnc1-n1cnc3ccccc31)N2C (stereo not given),16.1%
2,C=C1C(=O)O[C@H]2[C@H]1CC/C(COC(=O)NCc1ccc(Cn3c(=O)sn(-c4ccc(Cl)cc4)c3=O)cc1)=C\CC[C@@]1(C)O[C@@H]21,54.5%
3,Nc1cc(N)c(N=Nc2ccc(S(=O)(=O)O)cc2)cc1N=Nc1ccc(-c2ccc(N=Nc3ccc(O)c(C(=O)O)c3)cc2)cc1,103%
4,O=C1NC(=O)C(Cc2ccccc2)(Cc2ccccc2)N1,102%
5,O=C(O)c1ccccc1C(F)(F)F,104%
6,Cc1ccc(NC(=O)N[C@@H](Cc2cc(F)cc(F)c2)C(=O)N[C@@H]2C(=O)N3CCC[C@H]3C(=O)N3CCCC[C@H]3C(=O)N[C@@H](C)C(=O)N3C[C@H](C)C[C@H]3C(=O)O[C@H]2C)cc1,14.7%
7,CCCCN(CC)CC(CC)Nc1cc(OC)cc2cccnc12 (stereo not given),97.2%
8,O=C(NCc1ccccc1)C(Cl)Cl,98.2%
9,CC(=O)CC(=O)SC1=NCCS1,100%
10,Nc1ccc2c(c1)Cc1cc(NC(=O)C(F)(F)F)ccc1-2,96.4%
11,COc1ncnc2c(-c3ccccc3)cn(COCc3ccccc3)c12,42.6%
12,CCOC(=O)C1=C(C(=O)c2ccc(Br)cc2)C(c2ccc(Br)cc2)NC(=S)N1 (stereo not given),99%
13,COc1ccc2nc3cc(Cl)ccc3c(Nc3ccc(O)c(CN4CCCC4)c3)c2c1,0.129% (active)
14,CCCCC1COc2cccc3c2N1C=C/C3=C\C(=O)n1ccc2ccccc21 (stereo not given),47.6%
15,Brc1ccc(-c2nnc3c4[nH]ccc4ncn23)cc1,88.6%
16,CNC(=O)c1cc(Oc2cccc3nc(NC(=O)Nc4cc(C(F)(F)F)cc(C(F)(F)F)c4)ccc23)ccn1,71.1%
17,O=C(Nc1cccc2cccnc12)c1cc(C(=O)c2ccc(Cl)cc2)n2ccc(-c3ccncc3)cc12,99.1%
18,CC[C@@H]1NC(=O)[C@@H]2CCCCN2C(=O)[C@@H]2CCCN2C(=O)[C@@H](NC(=O)[C@H](Cc2cc(F)cc(F)c2)NC(=O)Nc2ccc(C3CC3)cc2F)[C@H](C)OC(=O)[C@@H]2C[C@@H](C)CN2C1=O,4.6% (active)
19,COc1cc(OC)cc(C(=O)Nc2cc(-c3cccnc3)nc(NCCCN3CCOCC3)n2)c1,90.6%
20,CCN(CC)CC(C)Nc1ccc(C)c2sc3ccccc3c(=O)c12 (stereo not given),32.5%

row,SMILES,growth
1,CO[C@H]1CC[C@@]2(C)C(=CC[C@H]3[C@@H]4C[C@H](O)C[C@@]4(C)CC[C@@H]32)C1,36.4%
2,CC1(C)CC[C@]2(C(N)=O)CC[C@]3(C)C(=CC[C@@H]4[C@@]5(C)C/C(=C/c6cccnc6)C(=O)C(C)(C)[C@@H]5CC[C@]43C)[C@@H]2C1,-65.6% [100 µM] (active)
3,O=C1COCCN1c1ccc(NCc2cn(Cc3ccc(F)cc3)c3ccccc23)cc1,61.9%
4,Cc1nc(-c2ccccc2)sc1CC#N,102%
5,CC(C)CCSc1nc(N)nc2nc[nH]c12,107%
6,CCOC(=O)c1sc2nc(-c3cc(OC)c(OC)c(OC)c3)nc(N3CCOCC3)c2c1C,29.1%
7,Cn1cc(-c2noc(-c3cn(C)c4ncccc34)n2)c2cc(Cl)ccc21,92.8%
8,CC[C@]1(O)CC2CN(CCc3c([nH]c4ccccc34)[C@@](C(=O)OC)(c3cc4c(cc3OC)N(C=O)[C@H]3[C@@](O)(C(=O)OC)[C@H](OC(C)=O)[C@]5(CC)C=CCN6CC[C@]43[C@@H]65)C2)C1 (stereo not given in full),16%
9,O=C(Nc1ccc(CN2CCOCC2)c(C(F)(F)F)c1)c1nc2ccc3[nH]ncc3c2c2c1CCCC2,82.4%
10,CCN(CC)c1cc(N)c(Cc2c(N)cc(N(CC)CC)cc2Cl)c(Cl)c1,91.7%
11,Cn1cc(-c2nnc(-c3cn(C)c4ncccc34)o2)c2ccccc21,17.9%
12,C=C(C)[C@@H]1CC[C@]2(C(=O)NCCCN)CC[C@]3(C)[C@H](CC[C@@H]4[C@@]5(C)CC[C@H](O)C(C)(C)[C@@H]5CC[C@]43C)[C@@H]12,-22.1% [100 µM] (active)
13,O=C1/C(=C/c2cccc(OCc3ccccc3)c2)Oc2cc(OCCN3CCCCC3)ccc21,-37% (active)
14,O=[N+]([O-])c1cc(CCl)ccc1OCCBr,91.1%
15,c1ccc2c(c1)CN(CCCN1CCOCC1)C2,102%
16,O=C(Oc1ccc(Cl)cc1[N+](=O)[O-])Oc1ccc(Cl)cc1[N+](=O)[O-],106%
17,N#CCCc1c[nH]c2ccccc12,104%
18,COc1cc(/C=C/C(=O)/C=C/c2ccc(-n3ccnc3C)cc2)ccc1O,82.4%
19,CCC(Br)(CC)C(=O)c1ccc(OCC(=O)O)c(Cl)c1Cl,103%
20,Nc1nc(N)c2c(n1)NC(c1ccc(F)cc1)C1CCc3ccccc3C1=N2 (stereo not given),49.6%
